Our source for the INHIBITION values is ChEMBL document CHEMBL4513216, “Probing the Open Global Health Chemical Diversity Library for Multistage-Active Starting Points for Next-Generation Antimalarials” (ACS Infect Dis, 2020).

Among all 69,000 compounds or so, about 8,600 (12%) showed an effect of 50% or more. Many of the other results were omitted from the sample, so strong results are more common in it than they were.

This experiment deals with Plasmodium berghei. As to the kind of experiment: Screen against P. berghei liver stage (PbLuc), transformed with Luciferase, at 10uM. The experiment is classed as functional, HepG2. The settings on record: tested at 10 uM.
With `CSCC1CCN(C(=O)Cn2ncc(N3CCCCC3)cc2=O)CC1`, the INHIBITION amounted to 40.7%.

Consider `CSc1ccc(C(=O)N2CC(=O)N(Cc3cccs3)CC(O)C2)cc1` (centres undefined), for which the INHIBITION was 19.2%.

`CCn1ncnc1CN(CCOC)Cc1ccc(C)cc1`: the INHIBITION came out at 49.9%.

In the case of `COCCN1CCO[C@@H]2CN(C(=O)COc3ccc(C)cc3)C[C@@H]2C1`, the INHIBITION worked out at 37.9%.

In the case of `CCCc1nnc2sc(C3CCN(CCOC)CC3)nn12`, the INHIBITION is reported as 31.2%.

Consider `Cc1cnn(Cc2cc(F)ccc2F)c1NC(=O)CNC(=O)C1CC1`, for which the INHIBITION worked out at 72.3%.

For the molecule `CCCOc1ccc(Cl)cc1CNc1ncnc2oc(C)nc12`, the INHIBITION was determined as 45.4%.

Turning to `O=C(NC1CCC(N2C(=O)CCC2=O)CC1)c1c[nH]c2ccccc12` (centres undefined), the INHIBITION is listed as 76.7%.

For `CCC(CC)N(C)S(=O)(=O)c1ccc(CCNC(C)=O)s1`, the INHIBITION came to -79.8%.

For `CCc1[nH]nc(NC(=O)c2cc[nH]n2)c1C`, the INHIBITION is on record as 0.342%.

As for `OC1CCN(Cc2ccnc(-c3cccnc3)n2)CC1`, the INHIBITION was found to be 42.4%.

As for `CCN1CC(COc2ccc(OC)cc2)Oc2ccncc2S1(=O)=O` (centres undefined), the INHIBITION worked out at -10.3%.

On to `Cc1cccc(NS(=O)(=O)c2cnn(C)c2)c1C#N`, for which the INHIBITION was determined as 18.9%.

Turning to `COC(=O)CCN(CC1CCOC1)C1CC1` (centres undefined), the INHIBITION is given as 43.9%.

With `Cc1nc(NCCCn2cccn2)c2c(n1)c(C)nn2C`, the INHIBITION is 57.3%.

For `CCc1ccc(Cn2nccc2NC(=O)C2CCS(=O)(=O)C2)cc1` (centres undefined), the INHIBITION stood at 11.8%.

As to `CCCS(=O)(=O)N1CCC(n2nc(-c3cc(C)oc3C)ccc2=O)CC1`, the INHIBITION is recorded as 68.4%.

In the case of `NC(=O)C1CCN(C(=O)NCCNc2ccccn2)CC1`, the INHIBITION was 21.9%.

With `CCC1CN(CC(=O)Nc2cc(C)nn2C)CCO1` (centres undefined), the INHIBITION is given as 23.4%.

As to `CCN1CCN(CC(=O)N2CCOC(Cc3ccc(OC)cc3)C2)CC1` (centres undefined), the INHIBITION is reported as -42.1%.

On to `CC(=O)N1CCCN(C(=O)c2ccc(=O)n(C)c2)c2ccccc21`, for which the INHIBITION is listed as 62.6%.

`CN(Cc1cccnc1)[C@@H]1CN(C(=O)CC2CC2)[C@@H]2CCCO[C@H]12`: the INHIBITION is -31%.

As to `Cc1c(CN2CCCC(C(=O)c3ccc(C(C)(C)C)cc3)C2)cnn1C` (centres undefined), the INHIBITION came out at 89.4%.

For `CC(NC1CCN(CCS(C)(=O)=O)CC1)c1cnn(C(C)C)c1` (centres undefined), the INHIBITION worked out at -5.22%.

`Cc1cc(C(=O)N(C)C2CCN(C)C2)c2ccc(F)cc2n1` (centres undefined): the INHIBITION amounted to 21.5%.

As for `CN1CCO[C@@H]2CN(C(=O)NCc3ccccc3)CC[C@@H]2C1`, the INHIBITION is given as 16.8%.

As for `O=C(c1ccnnc1)N1C[C@@H]2CN(c3ncccn3)C[C@@H]2C1`, the INHIBITION amounted to 21.7%.

As for `CN(C)c1ccc(CNC2(c3ccc(F)cc3)CCOCC2)cc1F`, the INHIBITION was determined as 55.6%.

Consider `Fc1cccnc1Oc1cc(F)c(CN2CCCC2)c(F)c1`, for which the INHIBITION is given as 9.84%.

Turning to `c1cnn(-c2ccc(CCNC3CCN(C4CC4)C3)cc2)c1` (centres undefined), the INHIBITION was 14.2%.

Consider `CCS(=O)(=O)N1CCCC2(CCCN2C(=O)c2cn(C)cn2)C1` (centres undefined), for which the INHIBITION is recorded as 61.9%.

With `Cc1cc(I)c2c(c1)C(=O)C(CN1CCCC1)(CN1CCCC1)CO2`, the INHIBITION is recorded as -55.3%.

Turning to `CCCc1noc(CCC(=O)Nc2cc(C(F)(F)F)c[nH]c2=O)n1`, the INHIBITION is 52.2%.

Regarding `Cc1ccccc1N1CCN(C(=O)c2cnc(N(C)C)nc2C)C(C)C1` (centres undefined), the INHIBITION is listed as 25.8%.

`CC1CN(c2ncnc3sccc23)CCN1c1nccs1` (centres undefined): the INHIBITION was found to be 60.2%.

For `COC(=O)c1cccn1C1CCN(Cc2cccnc2)CC1`, the INHIBITION is 11.6%.

`Cc1nc(CN2CCN(c3cncc(Cl)n3)CC2)no1`: the INHIBITION amounted to 14.6%.

For the molecule `Cc1n[nH]c(C)c1C1COCCN1C(=O)c1cccc(F)c1F` (centres undefined), the INHIBITION is reported as -0.25%.

Regarding `COc1cc(N2CCC3(CCCN3Cc3cnn(C)c3)CC2)ncn1`, the INHIBITION was found to be 13.7%.

On to `O=C(Nc1nncs1)NC1CCCc2c1cnn2CCO` (centres undefined), for which the INHIBITION was determined as 21.7%.

Take `CCS(=O)(=O)NCC(Cc1cccc(F)c1)N1CCNC1=O` (centres undefined): the INHIBITION was found to be 23.1%.

Consider `CN(C)C1(CNC(=O)CC=Cc2ccc(F)cc2)CCOCC1`, for which the INHIBITION worked out at -18%.

As to `CC(=O)N(Cc1ncc(C)o1)C1CCN(Cc2nccn2C)C1` (centres undefined), the INHIBITION is recorded as 11.45%.

As to `Cc1n[nH]c(C)c1CCC(=O)N(C)Cc1cn[nH]c1-c1ccc(F)cc1`, the INHIBITION was 11.8%.

For the molecule `O=C(c1ccncc1)N1CCC2(CCCN(c3ncc(F)cn3)C2)C1` (centres undefined), the INHIBITION turned out to be 40.3%.

For `NC(=O)c1ccc2c(c1)nc1n2CCN(Cc2ccco2)C1`, the INHIBITION is on record as -7.9%.

In the case of `COc1cccc(C(C(=O)O)N2CCSCC2)c1F` (centres undefined), the INHIBITION is recorded as 17%.

Turning to `CN1CCCN(C(=O)c2cnsn2)c2cc(F)ccc21`, the INHIBITION came out at 7.77%.

As for `Cc1cc(C)n(CCC2CC(=O)Nc3cc4[nH]ncc4cc32)n1` (centres undefined), the INHIBITION came to 0.991%.

In the case of `O=c1ccn([C@H]2CCN(Cc3ncc[nH]3)CC[C@@H]2O)c(=O)[nH]1`, the INHIBITION is on record as 24.4%.

As for `CC(C)C(=O)N1CCCC2(CCCN2CC2CCCC2)C1` (centres undefined), the INHIBITION was determined as -26.5%.

As to `Cc1cn2nc(N3CCCC3Cn3nc(C)nc3C)sc2n1` (centres undefined), the INHIBITION came out at -39.7%.

For `COc1ccc(C(C)C)cc1C1CC(=O)NCc2nc(N(C)C)sc21` (centres undefined), the INHIBITION was determined as 52.2%.

For `O=C(c1ccnnc1)N1CCC2(CC1)CN(c1ccccn1)CCO2`, the INHIBITION is 33.4%.

For `O=C(NCC(F)(F)F)C1=NOC2(CCCNC2)C1` (centres undefined), the INHIBITION is given as 52.9%.

`Cc1nnc(SCCC(=O)N(C)Cc2ccc(F)cc2Cl)[nH]1`: the INHIBITION amounted to 51.1%.

On to `CN(C)c1cccc(C(=O)N2CCCc3cc(OC(F)(F)F)ccc32)c1`, for which the INHIBITION is 43.4%.

Take `O=C(N1CCCC1)N1CCCC(c2nccn2Cc2ccncc2)C1` (centres undefined): the INHIBITION is listed as -14.6%.

Consider `CCn1cc(NC(=O)NCCc2ccc3c(c2)OCO3)cn1`, for which the INHIBITION is listed as -23.9%.

For `Cc1c(C[S+](C)[O-])cccc1NC(=O)c1cc(Cl)ccn1` (centres undefined), the INHIBITION was -42.1%.

On to `O=C(c1nc2sccn2c1-c1ncc[nH]1)N1CCCCC1`, for which the INHIBITION is reported as 50.2%.

With `CC(C)CCN(CCC(C)C)Cc1nc2c(cnn2C)c(=O)[nH]1`, the INHIBITION amounted to -11.58%.

As for `Nc1ncc(-c2ccc(F)cc2)c(C2CCCNC2)n1` (centres undefined), the INHIBITION is listed as 28.3%.

With `CCOCC1CN(C(=O)Cc2ccccn2)Cc2cnn(C)c21` (centres undefined), the INHIBITION is given as -45.8%.
